The values below come from PubChem BioAssay.

Each structure is given as a SMILES string. Inconclusive results are not listed. Activity calls are given as the source filed them.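 Rule for the calls, unless noted: active = viability increase at or above a cutoff of the median across tested compounds plus 3 SD (cut at about 8.5% in these data, passing the limit was not always enough); inconclusive = some gains above the cutoff, reason not given; inactive = the rest.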

The term viability denotes a read-out of living cells in per cent, often relative to untreated cells. For orientation: inhibition means the drop in the measured response relative to a control, in per cent.

A short description of test [1]: reducers of endogenous Her2 protein level, primary screen, SKBR3 breast tumor cells, AlphaScreen, ATP viability (AID 461;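 active = Her2 level under about 52% in both replicate screens, with viability over 70% of control, limit read from the data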;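 for Her2 level: lower value means less Her2 protein in the cells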;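 for viability: percent of carrier control wells set as 100% viability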). The settings on record: 18-24 h, measured here: SKBR3 viability, ATP luminescence, at 10 µM. In general terms: In Alpha technology, singlet oxygen from a donor bead excites a nearby acceptor bead.
In test [2] the target is Receptor tyrosine-protein kinase erbB-2 (Homo sapiens) (UniProt P04626). The test is described as above. To be noted: 18-24 h, at 10 µM, stronger effect = lower value.
Test [3] in a line: SK-BR-3 cell growth inhibitors, pilot screen, 24 h, human (AID 572;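 active = viability at or below 10% of carrier control in both of two separate runs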;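 note: compound exposure lasted between 18 and 24 h rather than exactly 24 h; 100% = carrier-treated control wells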). The settings on record: SK-BR-3 viability, CellTiter-Glo luminescence, at 10 µM, stronger effect = lower value.
The nature of test [4]: HUVEC growth inhibition – cell-based, human, primary screen (AID 575;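 active = viability at or below 30% in both replicate assays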;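 note: 100% = median of untreated cell wells with 0.1% DMSO on each plate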). To be noted: HUVEC proliferation, CellTiter-Glo luminescence, 72 h; at 10 µM; stronger effect = lower value.
Test [5] is described as follows: growth inhibitors of H69AR lung tumor, primary screen, human, duplicate replicates (AID 580;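 active = viability at or under a set limit in both replicates, limit being median viability minus 3 SD, cut at about 48% in these data, passing the limit was not always enough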;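 note: 100% = mean luminescence of untreated wells and 0% = no signal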). The settings on record: H69AR lung tumor cells viability, ATP luminescence, 72 h; at 10 µM; stronger effect = lower value.
Test [6] is described as follows: reversal of MRP1-mediated doxorubicin resistance, pilot screen, H69AR cells, doxorubicin co-treatment (AID 601;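 active = viability loss from added drug above about 55%, and viability with drug at most 40%, in both replicates, limit read from the data, passing the limit was not always enough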). The settings on record: CellTiter-Glo, 72 h, at 10 µM; for differential viability (reversal): stronger effect = higher value.
Test [7] is described as follows: 384-well plate pilot, post-Golgi transport modulator project, inhibition of yeast transport mutant growth (AID 636; in the data active = inhibition above about 31%). The settings on record: absorbance 615 nm, about 18 h, stronger effect = higher value.
Test [8] in a line: growth suppression of yeast trafficking mutant, preliminary HTS, modulators of trafficking downstream of Golgi apparatus project, 1536-format plate, OD 615 nm (AID 637; in the data active = inhibition above about 30%). The settings on record: yeast transport mutant growth, absorbance 615 nm, 18 h; stronger effect = higher value.
A short description of test [9]: OD615 S. cerevisiae growth inhibition, permissive medium, pilot counter-assay, permissive growth control for S. cerevisiae lifespan shortening project (AID 705;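 active = growth inhibition above 25% in both replicates, a cutoff set 3 SD above the mean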). To be noted: OD615, 24 h, at 10 µM, stronger effect = higher value.
Test [10] can be described thus: Restrictive medium S. cerevisiae growth inhibition, OD615, pilot screen of yeast lifespan reduction project, restrictive growth control (AID 706;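 active = growth inhibition above a set limit, 3 SD over mean compound inhibition, in both replicates, cut at about 43% in these data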;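 note: modified DeaD lifespan yeast strain shifted to restrictive glucose medium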). The settings on record: OD615, 48 h, at 10 µM, stronger effect = higher value.
The nature of test [11]: viability gain of MRP-1-high H69AR cells under doxorubicin, pilot screen, MRP-1 activator project, CellTiter-Glo, duplicate (AID 807).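 Note: compound pretreatment 18-22 h then 72 h combined with doxorubicin; 0% = doxorubicin alone and 100% = vehicle without doxorubicin.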 To be noted: H69AR viability with doxorubicin, CellTiter-Glo luminescence; at 10 µM; stronger effect = higher value. Background: In ATP-based viability assays light output follows the ATP content of the culture.
The nature of test [12]: growth suppression of beta-catenin knockout HCT116, pilot screen, human colon tumor cells (AID 823;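 active = cell viability at or below a set limit in both duplicate runs, the limit being the all-compound median minus 4 SD, cut at about 23% in these data, passing the limit was not always enough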;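 note: 0% = wells killed by 20 µM Hyamine and 100% = untreated DMSO cell wells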). To be noted: CellTiter-Glo, 60 h, at 10 µM, stronger effect = lower value.
The nature of test [13]: growth suppression of PTEN-deleted HCT116, pilot screen, cell-based, HCT116 clonal line, CellTiter-Glo (AID 824;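 active = viability at or below 27.92% in each of two runs, the all-compound median minus 4 SD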;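 note: 0% = 20 µM Hyamine control and 100% = vehicle cell control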). To be noted: 60 h, at 10 µM, stronger effect = lower value.
Test [14] can be described thus: inhibitors of the yeast RAM network, pilot screen, dse1pr::URA3 reporter, 5-FOA selection (AID 869;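 active = inhibition over a set limit, the all-compound mean plus 3 SD, in both replicate runs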;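 note: 0% = DMSO wells with no growth and 100% = 10 µM 1-NA-PP1 with full growth; RAM network block rescues cells from 5-FOA so hits raise OD615 growth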). The settings on record: S. cerevisiae dse1pr::URA3 5-FOA growth, OD615, 2 d; at 10 µM; stronger effect = higher value; strain carries analog-sensitive mutant Cbk1 kinase.
Test [15] is described as follows: RAM signaling pathway blockade in yeast – S. cerevisiae, Pdr1DBD-CYC8 efflux-inhibited sensitized strain, primary screen (AID 1298;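 active = RAM network inhibition above 8.4% in each of two replicates, 3 SD over the compound average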;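 note: 0% = DMSO untreated cells without growth and 100% = 10 µM 1-NA-PP1 full growth; higher means more yeast growth rescued from 5-FOA killing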). To be noted: S. cerevisiae cbk1-as DSE1-URA3 strain, 5-FOA growth OD615, 2 d; at 50 µM; stronger effect = higher value.
The mark [16] stands for this setting: H69AR cells + 2 uM doxorubicin, measured here: viability with 2 uM doxorubicin, stronger effect = lower value.
[17] abbreviates: H69AR cells, compound alone cytotoxicity.

Receptor tyrosine-protein kinase erbB-2 (Homo sapiens), sequence (P04626 whole entry, looked up): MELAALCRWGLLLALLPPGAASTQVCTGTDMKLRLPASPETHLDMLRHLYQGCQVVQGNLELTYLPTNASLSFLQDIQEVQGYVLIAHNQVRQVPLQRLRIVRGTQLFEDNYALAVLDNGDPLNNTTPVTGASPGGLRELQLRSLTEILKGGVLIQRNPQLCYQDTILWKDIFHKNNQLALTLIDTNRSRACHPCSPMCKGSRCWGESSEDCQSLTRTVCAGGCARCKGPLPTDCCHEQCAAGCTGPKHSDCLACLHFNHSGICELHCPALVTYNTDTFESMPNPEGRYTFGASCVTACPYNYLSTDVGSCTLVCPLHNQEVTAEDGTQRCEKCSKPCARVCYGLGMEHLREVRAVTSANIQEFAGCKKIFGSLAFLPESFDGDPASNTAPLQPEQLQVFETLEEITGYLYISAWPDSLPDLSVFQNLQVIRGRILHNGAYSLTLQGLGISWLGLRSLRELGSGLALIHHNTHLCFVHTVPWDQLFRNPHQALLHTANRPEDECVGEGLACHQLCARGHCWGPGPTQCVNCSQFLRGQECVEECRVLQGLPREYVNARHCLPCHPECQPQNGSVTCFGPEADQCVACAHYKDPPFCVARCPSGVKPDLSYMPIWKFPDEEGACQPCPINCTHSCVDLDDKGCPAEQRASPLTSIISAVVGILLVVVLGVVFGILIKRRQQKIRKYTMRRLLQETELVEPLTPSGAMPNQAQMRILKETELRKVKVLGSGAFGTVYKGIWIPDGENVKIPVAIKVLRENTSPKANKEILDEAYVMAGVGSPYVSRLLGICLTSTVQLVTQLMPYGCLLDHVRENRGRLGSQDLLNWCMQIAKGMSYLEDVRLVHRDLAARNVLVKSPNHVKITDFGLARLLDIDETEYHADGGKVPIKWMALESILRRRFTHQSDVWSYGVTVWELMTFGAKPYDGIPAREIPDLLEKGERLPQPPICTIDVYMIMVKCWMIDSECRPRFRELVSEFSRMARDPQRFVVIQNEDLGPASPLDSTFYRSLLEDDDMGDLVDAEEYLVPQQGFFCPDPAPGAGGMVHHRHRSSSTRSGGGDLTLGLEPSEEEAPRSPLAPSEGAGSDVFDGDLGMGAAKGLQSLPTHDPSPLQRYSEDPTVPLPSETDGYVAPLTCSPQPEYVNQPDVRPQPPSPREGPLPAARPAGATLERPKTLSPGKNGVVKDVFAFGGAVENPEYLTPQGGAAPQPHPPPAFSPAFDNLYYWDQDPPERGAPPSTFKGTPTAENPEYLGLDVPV

As for `COc1cccc(-c2nc(CS(=O)(=O)CC(=O)N3CCN(c4ccccn4)CC3)c(C)o2)c1`, the viability in test [1] was 90%; in test [3] it was 90% (inactive); in test [4], 81% (inactive); in test [5], 90.9% (inactive); in [6] (setting [16]), 78.3%; in [6] (setting [17]), 90.9%. In addition, the viability is 73.3% (inactive) in test [12] and 71.6% (inactive) in test [13]. The Her2 level in [2] was 112% (inactive). In addition, in [6] (H69AR cells + 2 uM doxorubicin), the differential viability (reversal) is 12.7% (inactive). Further, the values for the inhibition in test [7], in test [8] and in test [14] were -4% (inactive), 3.61% (inactive) and 0.835% (inactive), respectively. In addition, the growth inhibition in test [9] is 0.71% (inactive); in [10] it was -2.45% (inactive). Further, the viability increase in test [11] is -0.47% (inactive). Further, in [15], the RAM network inhibition was 5.35% (inactive).

For `COc1ccc(C(NC(=O)c2ccco2)c2ccc(OC)c(OC)c2)cc1` (stereo not given), the viability in test [1] was 93%; in test [3], 93% (inactive); in test [4], 89.2% (inactive); in test [5], 96.2% (inactive); in test [6] (setting [16]), 81.1%; in test [6] (setting [17]), 96.2%. In addition, the values for the viability in [12] and in test [13] were 98.2% (inactive) and 96.4% (inactive), respectively. Moreover, the Her2 level in [2] is 84% (inactive). Besides, in test [6] (H69AR cells + 2 uM doxorubicin), the differential viability (reversal) was 15.1% (inactive). For the same compound, the inhibition in test [7] was -8.11% (inactive); in test [8], -3.17% (inactive); in [14] it was 1.3% (inactive). In addition, the growth inhibition was -14.2% (inactive) in [9] and -19.3% (inactive) in [10]. In test [11], the viability increase was -4.05% (inactive). In test [15], the RAM network inhibition is 2.41% (inactive).

On to `O=C(c1ccc(=O)[nH]c1)N(Cc1ccco1)C1(C(=O)NC2CCCC2)CCCCC1`, for which the viability was 102% in test [1]; 102% (inactive) in test [3]; 102% (inactive) in test [4]; 104% (inactive) in test [5]; 91.7% in test [6] (setting [16]); 104% in test [6] (setting [17]). The viability in test [12] is 98.6% (inactive); in test [13], 100% (inactive). In [2], the Her2 level was 99.5% (inactive). For the same compound, in [6] (H69AR cells + 2 uM doxorubicin), the differential viability (reversal) was 11.9% (inactive). Also, the inhibition in test [7] was -7.81% (inactive); in test [8], -3.17% (inactive); in test [14], -0.16% (inactive). The figures for the growth inhibition in [9] and in [10] were 2.31% (inactive) and -5.5% (inactive), respectively. The viability increase in test [11] is -2% (inactive). In addition, the RAM network inhibition in [15] is 1.35% (inactive).

Regarding `CCCCCn1c(CN2CCN(C(=O)c3ccco3)CC2)nc2c1c(=O)n(C)c(=O)n2C`, the viability in [1] was 96.5%; in test [3], 96.5% (inactive); in test [4] it was 92.8% (inactive); in test [5] it was 77.5% (inactive); in test [6] (setting [16]), 49.5%; in [6] (setting [17]), 77.5%. In addition, the viability in test [12] is 93.6% (inactive); in test [13], 93.2% (inactive). For the same compound, the Her2 level in test [2] was 103% (inactive). The differential viability (reversal) in test [6] (H69AR cells + 2 uM doxorubicin) is 27.9% (inactive). In addition, the inhibition is -5.6% (inactive) in test [7], -5.83% (inactive) in [8] and -0.2% (inactive) in [14]. Moreover, the growth inhibition in test [9] is -0.285% (inactive); in test [10], -8.78% (inactive). In addition, the viability increase in test [11] is -2.57% (inactive). Besides, the RAM network inhibition in test [15] was 1.17% (inactive).

In the case of `O=C(C1CCN(S(=O)(=O)c2cccc3cccnc23)CC1)N1CCN(C2CCCCC2)CC1`, the viability in test [1] is 102%; in test [3], 102% (inactive); in [4], 99.9% (inactive); in test [5], 102% (inactive); in test [6] (setting [16]), 99.2%; in test [6] (setting [17]), 102%. Further, the viability in test [12] was 97.8% (inactive); in test [13], 98.7% (inactive). Also, the Her2 level in test [2] is 102% (inactive). Moreover, the differential viability (reversal) in [6] (H69AR cells + 2 uM doxorubicin) is 2.56% (inactive). The figures for the inhibition in [7], in test [8] and in test [14] were -2.8% (inactive), -0.49% (inactive) and 1.12% (inactive), respectively. The growth inhibition in [9] is 6.08% (inactive); in test [10] it was 0.815% (inactive). The viability increase in [11] is -2.03% (inactive). Moreover, the RAM network inhibition in test [15] was 7.73% (inactive).
